About 2,000 (36%) of roughly 5,500 compounds were called active. Another 18% or so got no clear call; they are omitted. Rule as the data show it: active = normalized growth mostly below about 0.91 (no sharp cut-off); inconclusive = no clear call, values can overlap the other calls; inactive = mostly above about 0.92. Some of the results follow.
Test: chemical genetic growth profiling, strain panel (AID 1159580);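 also: tested at 20 µM; growth read once vehicle control cultures reached saturation at 30 °C; 1 = growth at the plate median or of vehicle wells; lower values mean less growth of the strain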
Settings: growth OD

Measured: normalized growth

CCOC(=O)NNc1nncc2ccccc12
inactive: S. cerevisiae deletion strains, locus YJR066W, strain TOR1, hits give low values 0.978 | S. cerevisiae deletion strains, locus YJR075W, strain HOC1, hits give low values 0.997 | S. cerevisiae deletion strains, locus YKL009W, strain mrt4, hits give low values 0.986 | S. cerevisiae deletion strains, locus YKL068W, hits give low values 0.984 | S. cerevisiae deletion strains, locus YKL085W, strain MDH1 (second series), hits give low values 0.992 | S. cerevisiae deletion strains, locus YKL085W, strain MDH1, hits give low values 0.992 | S. cerevisiae deletion strains, locus YKL160W, strain elf1, hits give low values 1.02 | S. cerevisiae deletion strains, locus YKL190W, strain CNB1, hits give low values 0.998 | S. cerevisiae deletion strains, locus YKR001C, strain vps1, hits give low values 0.983 | S. cerevisiae deletion strains, locus YKR026C, strain gcn3, hits give low values 1.02 | S. cerevisiae deletion strains, locus YKR091W, strain srl3, hits give low values 1 | S. cerevisiae deletion strains, locus YLL001W, strain dnm1, hits give low values 0.986 | S. cerevisiae deletion strains, locus YLL026W, hits give low values 1 | S. cerevisiae deletion strains, locus YLL041C, strain sdh2, hits give low values 1.01 | S. cerevisiae deletion strains, locus YLR027C, strain aat2, hits give low values 1 | S. cerevisiae deletion strains, locus YLR039C, strain RIC1, hits give low values 1.03 | S. cerevisiae deletion strains, locus YLR058C, strain SHM2, hits give low values 0.992 | S. cerevisiae deletion strains, locus YLR102C, strain apc9, hits give low values 0.979 | S. cerevisiae deletion strains, locus YLR113W, strain HOG1, hits give low values 0.967 | S. cerevisiae deletion strains, locus YLR221C, strain rsa3, hits give low values 0.976 | S. cerevisiae deletion strains, locus YLR258W, strain gsy2, hits give low values 1.04 | S. cerevisiae deletion strains, locus YLR262C, strain YPT6 (second series), hits give low values 1.01 | S. cerevisiae deletion strains, locus YLR262C, strain YPT6, hits give low values 1.02 | S. cerevisiae deletion strains, locus YLR268W, strain sec22, hits give low values 0.968 | S. cerevisiae deletion strains, locus YLR320W, strain mms22, hits give low values 0.92 | S. cerevisiae deletion strains, locus YLR330W, strain CHS5, hits give low values 0.992 | S. cerevisiae deletion strains, locus YLR342W, strain FKS1 (second series), hits give low values 0.973 | S. cerevisiae deletion strains, locus YLR342W, strain FKS1, hits give low values 1.03 | S. cerevisiae deletion strains, locus YLR357W, strain rsc2, hits give low values 1.06 | S. cerevisiae deletion strains, locus YLR370C, strain arc18, hits give low values 1.02 | S. cerevisiae deletion strains, locus YLR371W, strain rom2, hits give low values 0.977 | S. cerevisiae deletion strains, locus YLR384C, strain iki3, hits give low values 0.989 | S. cerevisiae deletion strains, locus YLR418C, strain cdc73, hits give low values 0.957 | S. cerevisiae deletion strains, locus YML016C, strain PPZ1, hits give low values 0.991 | S. cerevisiae deletion strains, locus YML032C, strain rad52, hits give low values 0.97 | S. cerevisiae deletion strains, locus YML120C, strain ndi1, hits give low values 0.992 | S. cerevisiae deletion strains, locus YML124C, strain tub3, hits give low values 0.983 | S. cerevisiae deletion strains, locus YMR058W, strain fet3, hits give low values 1.01 | S. cerevisiae deletion strains, locus YMR078C, strain ctf18, hits give low values 0.983 | S. cerevisiae deletion strains, locus YMR125W, strain sto1, hits give low values 1.03 | S. cerevisiae deletion strains, locus YMR129W, hits give low values 0.988 | S. cerevisiae deletion strains, locus YMR205C, strain PFK2, hits give low values 0.993 | S. cerevisiae deletion strains, locus YMR223W, strain ubp8, hits give low values 0.972 | S. cerevisiae deletion strains, locus YMR231W, strain pep5, hits give low values 0.997 | S. cerevisiae deletion strains, locus YMR307W, strain GAS1, hits give low values 0.972 | S. cerevisiae deletion strains, locus YNL067W, strain RPL9B, hits give low values 1.01 | S. cerevisiae deletion strains, locus YNL071W, strain lat1, hits give low values 1.01 | S. cerevisiae deletion strains, locus YNL128W, strain TEP1, hits give low values 0.967 | S. cerevisiae deletion strains, locus YNL183C, strain NPR1, hits give low values 0.934 | S. cerevisiae deletion strains, locus YNL209W, strain ssb2, hits give low values 1.01 | S. cerevisiae deletion strains, locus YNL233W, strain BNI4, hits give low values 0.998 | S. cerevisiae deletion strains, locus YNL248C, strain rpa49, hits give low values 1.06 | S. cerevisiae deletion strains, locus YNL250W, strain rad50, hits give low values 0.995 | S. cerevisiae deletion strains, locus YNL271C, strain bni1, hits give low values 0.973 | S. cerevisiae deletion strains, locus YNL298W, strain CLA4, hits give low values 0.985 | S. cerevisiae deletion strains, locus YNL307C, strain MCK1, hits give low values 0.977 | S. cerevisiae deletion strains, locus YNL322C, strain KRE1 (second series), hits give low values 1.05 | S. cerevisiae deletion strains, locus YNL322C, strain KRE1, hits give low values 0.998 | S. cerevisiae deletion strains, locus YNR049C, strain mso1, hits give low values 1 | S. cerevisiae deletion strains, locus YNR052C, strain pop2, hits give low values 0.966 | S. cerevisiae deletion strains, locus YOL006C, strain TOP1, hits give low values 1.02 | S. cerevisiae deletion strains, locus YOL012C, strain htz1 1.25 | S. cerevisiae deletion strains, locus YOL147C, strain pex11, hits give low values 0.98 | S. cerevisiae deletion strains, locus YOR001W, strain rrp6, hits give low values 0.97 | S. cerevisiae deletion strains, locus YOR061W, strain CKA2, hits give low values 0.986 | S. cerevisiae deletion strains, locus YOR069W, strain VPS5, hits give low values 0.986 | S. cerevisiae deletion strains, locus YOR070C, strain gyp1, hits give low values 1.01 | S. cerevisiae deletion strains, locus YOR080W, strain dia2, hits give low values 1.02 | S. cerevisiae deletion strains, locus YOR083W, strain WHI5, hits give low values 0.99 | S. cerevisiae deletion strains, locus YOR106W, strain vam3, hits give low values 1.05 | S. cerevisiae deletion strains, locus YOR136W, strain idh2, hits give low values 0.981 | S. cerevisiae deletion strains, locus YOR144C, strain elg1, hits give low values 0.983 | S. cerevisiae deletion strains, locus YOR184W, strain ser1, hits give low values 0.98 | S. cerevisiae deletion strains, locus YOR231W, strain MKK1, hits give low values 0.952 | S. cerevisiae deletion strains, locus YOR265W, strain rbl2, hits give low values 0.992 | S. cerevisiae deletion strains, locus YOR270C, strain vph1, hits give low values 1.06 | S. cerevisiae deletion strains, locus YOR290C, strain snf2, hits give low values 1.05 | S. cerevisiae deletion strains, locus YOR316C, strain cot1, hits give low values 0.976 | S. cerevisiae deletion strains, locus YPL051W, strain arl3, hits give low values 1.02 | S. cerevisiae deletion strains, locus YPL055C, strain LGE1, hits give low values 1.04 | S. cerevisiae deletion strains, locus YPL078C, strain atp4, hits give low values 1.07 | S. cerevisiae deletion strains, locus YPL106C, strain sse1, hits give low values 1.04 | S. cerevisiae deletion strains, locus YPL240C, strain hsp82, hits give low values 1.01 | S. cerevisiae deletion strains, locus YPL241C, strain CIN2, hits give low values 0.993 | S. cerevisiae deletion strains, locus YPL256C, strain CLN2, hits give low values 0.955 | S. cerevisiae deletion strains, locus YPR119W, strain clb2, hits give low values 0.975 | S. cerevisiae deletion strains, locus YPR141C, strain kar3, hits give low values 0.973 | S. cerevisiae deletion strains, locus YPR163C, strain tif3, hits give low values 0.969 | S. cerevisiae deletion strains, locus YPR167C, strain met16, hits give low values 0.975 | S. cerevisiae deletion strains, strain wtn01, hits give low values 1.01 | S. cerevisiae strains, strain wild type, hits give low values 1
